Test results taken from PubChem BioAssay AID504332 (National Center for Advancing Translational Sciences (NCATS), 2011).
Several values for one entry are separate records, joined by “and”; a condition that tells them apart may be missing. Equal entries are not always repeated. The campaign covered roughly 350,000 compounds. About 31,000 (8.9%) were called active. Entries that show only a call come without a potency. Roughly 15% stayed inconclusive and do not appear here. Calls follow the shape of the dose curve; as a rule, active = well fitted inhibition curve with a large enough effect; inconclusive = small, poorly fitted or top-dose-only effect; inactive = no such curve, though single readings can be large or run the other way. The full list was thinned out, with actives kept by preference. Some compounds were tested as several samples or in several runs, with calls that do not always agree.

The compounds below were run against Histone-lysine N-methyltransferase EHMT2 (Homo sapiens) (UniProt Q96KQ7) (assay: qHTS Assay for Inhibitors of Histone Lysine Methyltransferase G9a). Details: G9a H3K9 monomethylation, AlphaScreen, 2 h; series mostly up to 59 µM.
How it was run: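 Methyltransferase reactions run at room temperature for 2 h (20 nM enzyme, 500 nM biotin-H3K9 peptide, 20 uM SAM) after a 15 min compound preincubation; product detected by AlphaScreen beads and anti-H3K9me1 antibody.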
Also: nearly all actives have a fitted effect of over 75% in size.
Potency is read from the fitted curve at half-maximal effect.

Histone-lysine N-methyltransferase EHMT2 (Homo sapiens), sequence (Q96KQ7 913-1193 limits assumed): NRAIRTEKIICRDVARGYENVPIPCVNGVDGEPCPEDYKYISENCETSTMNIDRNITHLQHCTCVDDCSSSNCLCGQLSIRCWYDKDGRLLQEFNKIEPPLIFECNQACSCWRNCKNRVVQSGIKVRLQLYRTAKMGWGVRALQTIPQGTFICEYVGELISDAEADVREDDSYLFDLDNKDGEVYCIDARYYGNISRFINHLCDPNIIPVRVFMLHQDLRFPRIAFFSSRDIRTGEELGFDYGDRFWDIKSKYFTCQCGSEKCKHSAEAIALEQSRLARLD

Compound	Potency	activity, negative = inhibition
COc1ccc(OCC(O)CNC(=O)Nc2ccc(Cl)cc2)cc1 (stereo not drawn)	inactive	
O=C(O)c1ccccc1-c1ccccc1C(=O)Nc1ccccc1Br	inactive	
Clc1c(OCCCn2ccnc2)ccc2ccccc12	79.4 µM (active)	
Cc1cc(C)cc(N)c1		2.02% [at 0.501 µM] (inactive)
Cc1nn(-c2ccccc2)c2c1C(c1ccc(F)cc1)C(C#N)=C(N)O2 (stereo not drawn)	50.1 µM (active)	
Cc1onc(-c2c(F)cccc2Cl)c1C(=O)N(C)CC(=O)Nc1cccc(F)c1	inactive	
CCN(CC)CCCNC(=O)c1cc2c(=O)[nH]c3ccc(C)cc3c2s1	inactive	
Cn1c(=O)n(C)c2cc(/C=N/NC(=O)c3cccc(Br)c3)ccc21	inactive	
CSCCC(NC(=O)COc1ccccc1)C(=O)N(C)CC(=O)Nc1ccc(C)cc1 (stereo not drawn)	inactive	
O=C(O)C#Cc1cccc2ccccc12	inactive	
COc1ccc(C2=NN(c3nc4ccccc4s3)C(=O)C2)cc1	inactive	
CCc1cc2c(cc3c(=O)n(CC(=O)NCc4cccc(Cl)c4)nc(CC)n32)s1	inactive	
COc1ccc2nc(N3CCN(C(=O)c4ccc([N+](=O)[O-])o4)CC3)sc2c1	inactive	
CO/N=C(\C(=O)N[C@@H]1C(=O)N2C(C(=O)O)=C(COC(C)=O)CS[C@H]12)c1csc(N)n1 (stereo in doubt)	inactive and 44.7 µM (active)	
O=C(Nc1cccc(F)c1)NC1CCCc2ccccc21 (stereo not drawn)		80.8% [at 102 µM] (inactive)
O=C1/C(=C\c2cccnc2)CN(Cc2ccccc2)C/C1=C\c1cccnc1	inactive	
COc1ccc(-c2nn(CC(=O)Nc3ccccc3F)c3c2cnc2ccc(F)cc23)cc1	inactive	
CC(=O)c1c(C)[nH]c(C(=O)OCC(=O)Nc2c(C)n(C)n(-c3ccccc3)c2=O)c1C	inactive	
Cc1ccc(S(=O)(=O)N2CCCc3cc(NS(=O)(=O)c4cc(C)ccc4C)ccc32)cc1	inactive	
O=C(CSc1nccn1C1CCCC1)Nc1cc(C(F)(F)F)ccc1Cl	12.6 µM (active)	
CC(C)(C)NC(=O)CSc1nc(-c2ccc(F)cc2)cc(C(F)(F)F)n1	inactive	
O=C(CCn1c(=O)c2sccc2n(Cc2ccc(F)cc2)c1=O)NCc1ccc2c(c1)OCO2	inactive	
O=S(=O)(NCC(c1ccccc1)N1CCc2ccccc21)c1ccccc1 (stereo not drawn)	15.8 µM (active)	
O=C(Nc1ccccc1N1CCOCC1)c1ccc(OCc2cscn2)cc1	inactive	
O=C(CSc1nc2ccccc2s1)Nc1ccc(C(=O)O)cc1	inactive	
O=C(COC(=O)CCCN1C(=O)c2cccc3cccc(c23)C1=O)NC1CCS(=O)(=O)C1 (stereo not drawn)	inactive	
COc1ccc(S(=O)(=O)NCCSc2nnnn2-c2ccccc2)cc1	inactive	
O=C(Cc1cccs1)Nc1nnc(SCc2ccc(F)cc2)s1	inactive	
